TEAD-YAP inh: TEAD-YAP interaction inhibition, primary screen, TEAD-YAP interaction inhibitor project, luminescence, HEK-TIYL cells. TEAD-Gal4/YAP UAS-luciferase luminescence. inhibition, % at 9.12 µM. actives 1.4% (n = 640,000). AID 1259422, 2018; in the data active = inhibition above about 32%;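 note: 0% = median of test compound wells and 100% = reference inhibitor wells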
GPR151 ag: activators of human GPR151, primary screen, cell-based, PathHunter beta-arrestin, luminescence; G-protein coupled receptor 151 (Homo sapiens), Q8TDV0; PathHunter beta-arrestin GPR151 cells; activation, % at 11.2 µM; actives 1% (n = 650,000); in the data active = activation above about 4.9%;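 note: 0% = median of compound wells and 100% = cells with positive control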
Target sequence (Q8TDV0 whole entry, looked up): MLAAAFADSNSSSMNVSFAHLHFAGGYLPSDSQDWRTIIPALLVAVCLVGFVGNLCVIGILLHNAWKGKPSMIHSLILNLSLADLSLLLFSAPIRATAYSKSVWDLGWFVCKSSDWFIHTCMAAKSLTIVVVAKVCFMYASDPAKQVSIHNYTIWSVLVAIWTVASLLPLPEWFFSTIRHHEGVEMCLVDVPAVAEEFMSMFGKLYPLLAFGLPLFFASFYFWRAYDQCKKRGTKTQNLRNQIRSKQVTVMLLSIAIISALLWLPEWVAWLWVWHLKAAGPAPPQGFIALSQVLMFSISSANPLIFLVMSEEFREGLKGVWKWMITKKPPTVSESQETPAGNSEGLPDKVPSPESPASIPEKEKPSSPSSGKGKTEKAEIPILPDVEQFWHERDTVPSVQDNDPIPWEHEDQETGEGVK
FBW7 act: FBW7 E3 ligase activators, primary screen, biochemical, AlphaScreen, human | actives 0.13% (n = 650,000) | AlphaScreen FBW7–phospho-cyclin E peptide binding, activator screen | AID 1259310, 2017 | normalized activity (activation), % at 26.1 µM; in the data active = normalized activity above about 1.9%;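 note: purified mutant Fbw7 with reduced substrate affinity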
MITF primary: MITF inhibitors, primary screen, biochemical, AlphaScreen, human; Microphthalmia-associated transcription factor (Homo sapiens), O75030; AlphaScreen MITF homodimerization, bead proximity signal; inhibition, % at 2.6 µM; actives 0.91% (n = 650,000); AID 1259374, 2018; in the data active = inhibition above about 50%;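 note: 0% = vehicle wells with protein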
MITF inh conf: MITF inhibitors, retest of hits, confirmation, biochemical, AlphaScreen, triplicate; shares compounds with MITF primary; AlphaScreen MITF homodimerization, biotin/His-MITF beads; inhibition, % at 2.6 µM; actives 16% (n = 4,700); AID 1259372, 2018;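 active = inhibition above a cutoff derived from the DMSO control wells, cut at about 28% in these data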;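 note: 0% = MITF dimer wells with DMSO only; inhibitors lower the bead chemiluminescence by keeping MITF from dimerizing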
AS interf DR: AlphaScreen optical interference compounds, dose response, counter-screen, biochemical, HTS. shares compounds with MITF primary. AlphaScreen optical interference counterscreen, cell-free. IC50, µM. actives 6% (n = 480). AID 1259373, 2018; call rule not given here
AlphaScreen intf2: AlphaScreen optical interference compounds, counter-screen for MITF inhibitor project, biochemical, triplicate; shares compounds with MITF primary; LysRS AlphaScreen counterscreen, signal interference; inhibition, % at 2.6 µM; actives 7.6% (n = 4,700); AID 1259376, 2018;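 active = inhibition above a cutoff derived from the DMSO control wells, cut at about 30% in these data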
* marks the source's active call; other numbers are inactive results; . = no result given. Shown are actives, neighbours in structure and some others; about 3.4% of the full set was active somewhere.

SMILES | TEAD-YAP inh | GPR151 ag | FBW7 act | MITF primary | MITF inh conf | AlphaScreen intf2 | others
O=C(CNc1ccccc1)N/N=C/c1cc([N+](=O)[O-])ccc1O | 23 | 5 | 0 | 54* | . | .
CCOc1ccc(CN2CCC(C(=O)NCc3ccc(C)cc3)CC2)cc1 | 12 | 0 | 0 | 54* | 8 | 18
Cc1cccc(OCC(=O)Nc2ccc3c(c2)N(S(=O)(=O)c2ccc(F)cc2)CCC3)c1 | 0 | 1 | 0 | 15 | . | .
COc1cc(CN2CCN(Cc3cccnc3)CC2)cc(OC)c1O | 1 | -2 | 0 | 66* | 4 | 7
O=C(c1ccccc1)c1ccc(OCCCN2CCCC2)cc1 | 8 | -1 | 0 | 53* | 0 | 0
O=C(Nc1nc2c(s1)COc1ccccc1-2)C1CCCN1S(=O)(=O)c1ccc(Cl)cc1 (stereo not given) | 8 | 1 | 0 | 52* | 0 | -4
Nc1nonc1-n1nnc(CN2CCOCC2)c1C(=O)NNC(=O)c1cccs1 | -3 | 0 | 0 | 11 | . | .
Oc1ccc(CNc2cccc(Cl)c2)c2cccnc12 | 15 | -1 | -1 | 52* | 107* | 100*
O=C1c2ccccc2C(=O)C1(Br)c1ccccc1 | 0 | 0 | 0 | 2 | . | .
COC(=O)CN1C(=O)/C(=C\c2cccc(F)c2)Oc2ccccc21 | -3 | 0 | 0 | 1 | . | .
COc1ccc(CN2CCC(N3CCN(c4ccccc4)CC3)CC2)c(OC)c1 | 18 | -1 | 0 | 60* | -9 | -1
COc1ccc(N2CC(CNC(=O)Cc3ccc(F)cc3)CC2=O)cc1 (stereo not given) | 4 | -1 | 0 | 55* | -16 | -3
O=C(/C=C/c1ccco1)/C=C/c1ccco1 | 9 | 1 | 0 | 68* | 77* | 97*
Cc1ccc(CN2CCN(C3CCCCC3)CC2)cc1 | -12 | -1 | 0 | 65* | 3 | 18
Cn1c(-c2cccc([N+](=O)[O-])c2)cnc1NCc1cccc(O)c1 | -10 | 0 | 0 | 39 | . | .
c1ccc(Oc2cccc(OCCCN3CCNCC3)c2)cc1 | -13 | 2 | 0 | 31 | . | .
NC(=O)c1cccc(-c2cccs2)c1 | -12 | 0 | 0 | 66* | 57* | 11 | AS interf DR=>6.7
COc1cccc(NC(=O)C(=O)NCC2CCCN2S(=O)(=O)c2ccccc2)c1 (stereo not given) | -55 | 2 | 0 | -5 | . | .
CSc1ccc(CN2CCN(Cc3cccnc3)CC2)cc1 | 3 | 0 | 1 | 86* | 16 | 17
COc1ccc(OC)c(/C=C/C(=O)NCCN2CCC(N(C)C3CCCCC3C)CC2)c1 (stereo not given) | 2 | -1 | 0 | 52* | -1 | 14
COc1cccc(CN2CCN(C(=O)c3c(OC)cccc3OC)CC2)c1 | 4 | 0 | 0 | 17 | . | .
Cc1ccc(C23CC4CC(CC(C4)C2)C3)cc1[N+](=O)[O-] | -4 | 1 | 0 | 54* | 4 | 13
CCOc1ccc(OCCN2CCOCC2)cc1 | -18 | 1 | 0 | 76* | 10 | 15
Cc1cc(/C=C(/C#N)c2ccc([N+](=O)[O-])cc2)c(C)n1-c1ccc(S(N)(=O)=O)cc1 | 1 | 0 | 0 | -3 | . | .
Cc1ccc(-n2nc3c(c2NC(=O)c2ccc(Cl)c([N+](=O)[O-])c2)CS(=O)C3)c(C)c1 (stereo not given) | 14 | 0 | 0 | 2 | . | .
SMILES | TEAD-YAP inh | GPR151 ag | FBW7 act | MITF primary | MITF inh conf | AlphaScreen intf2 | others
COc1cc(C(=O)N2CCN(C3CCCC3)CC2)cc(OC)c1OC | 1 | 1 | 0 | -1 | . | .
CC1CN(CC(=O)N(C)CC2CCCCO2)Cc2cc(Cl)ccc2O1 (stereo not given) | 5 | 2 | 0 | 55* | -4 | -1
O=C(CC1SC(=Nc2ccccc2)N(CCCc2ccccc2)C1=O)Nc1ccccc1[N+](=O)[O-] (stereo not given) | 1 | 1 | 0 | 6 | . | .
COc1cc2nc(C(C)Oc3ccccc3)oc(=O)c2cc1OC (stereo not given) | -6 | 0 | 0 | 6 | . | .
CCCOC(=O)COc1ccc2c3c(c(=O)oc2c1)CCC3 | -2 | -1 | 1 | 2 | . | .
O=C(c1ccccc1F)N1CCN(Cc2ccc(Cl)cc2)CC1 | 18 | -2 | 0 | 56* | 13 | 11
N#C/C(=C/c1ccc(Cl)cc1)c1nnc2n1CCCCC2 | -2 | 1 | 0 | 6 | . | .
CCOC(=O)/C=C/C(=O)NNC(=O)c1cccc([N+](=O)[O-])c1 | -8 | 0 | 0 | -32 | . | .
N#CCC(=O)N/N=C/c1cn(-c2ccccc2)nc1-c1ccc2c(c1)OCCO2 | -55 | -1 | 0 | 22 | . | .
O=C(C1CCCN(C2CCN(Cc3ccccc3)CC2)C1)N1CCN(c2ccccc2)CC1 (stereo not given) | 14 | -1 | 0 | 73* | 6 | 17
O=C1c2ccccc2C(=O)N1CCCCN(C(=O)c1cc([N+](=O)[O-])ccc1Cl)c1ccc(Cl)cc1 | 11 | 0 | 0 | 68* | 6 | 11
FC(F)(F)c1ccccc1CN1CCN(Cc2cccnc2)CC1 | -1 | 1 | 0 | 83* | 10 | 22
COC(=O)c1ccc(/C=N/NC(=O)c2cc3ccccc3cc2O)cc1 | 21 | -2 | 1 | 15 | . | .
Fc1ccc(-c2cnc3ccc(NCc4cccs4)nn23)cc1 | -4 | 0 | 0 | -16 | . | .
c1cncc(CNc2nc(Nc3ccc(N4CCOCC4)cc3)c3ncn(C4CCCCC4)c3n2)c1 | -13 | -1 | 0 | 51* | 84* | -13
Cc1ccc(C(=O)N/C(=C/c2ccc([N+](=O)[O-])o2)C(=O)O)cc1 | 6 | 1 | 0 | 70* | 54* | 5 | AS interf DR=>5.9
COc1ccc(NC(=O)c2cc3nc(-c4ccccc4)cc(-c4ccccc4)n3n2)cc1OC | -2 | 1 | 0 | -7 | . | .
CN(C)CCOCCOc1ccc(Cl)cc1C(C)(C)C | -8 | 0 | 0 | 3 | . | .
CCN(C(=O)CCS(=O)(=O)c1ccc2c(c1)OCC(=O)N2)c1ccc(OC)cc1 | -13 | 0 | 0 | 15 | . | .
CCCc1ccc(C(=O)Oc2ccc(-c3ccc(CCC)cn3)cc2)cc1 | 23 | -1 | 0 | 12 | . | .
COc1cc(OC)c(OC)cc1CNc1cccc(C)c1 | 1 | -1 | 0 | 52* | -6 | 0
CCCCOc1ccc(C(=O)Nc2nc(-c3ccc(OC)c(C)c3)cs2)cc1 | -4 | 0 | 0 | 64* | -1 | 13
O=C(CSc1nc2ccccc2[nH]1)Nc1ccccn1 | 13 | 0 | 0 | 7 | . | .
C=CCN1C(=O)/C(=C/c2ccco2)S/C1=N/S(=O)(=O)c1ccc(Cl)cc1 | -12 | 2 | 0 | 87* | 13 | 17

Screens (PubChem BioAssay)
